# Assay results published in PubChem BioAssay (NCATS).
# Values joined by “and” are separate entries in the source; they are usually repeats but may differ in a detail not shown here. Equal entries are not always repeated. Records with an inconclusive call do not appear. A call without a number means that no potency is given here. The source holds several records for some structures; these can differ, active in one and inactive in another. Active and inactive are the calls of the source. Unless noted, calls come from the whole dose curve; as a rule, active = well fitted curve in the direction sought with a large enough effect; inconclusive = small, poorly fitted or top-dose-only effect, or another doubt; inactive = no such curve, though single readings can be large; an effect the other way counts as inactive or inconclusive.
# What was measured:
# [1] = molecular target: 3',5'-cyclic-AMP phosphodiesterase 4B (Homo sapiens) (UniProt Q07343); experiment: qHTS Assay for Inhibitors of PDE-IV (AID 607; active = well fitted activation curve with a large enough effect in the main read-out, with a control signal flat, not every such curve was filed as active)
# Chain of 3',5'-cyclic-AMP phosphodiesterase 4B (Homo sapiens) (Q07343 whole entry, looked up): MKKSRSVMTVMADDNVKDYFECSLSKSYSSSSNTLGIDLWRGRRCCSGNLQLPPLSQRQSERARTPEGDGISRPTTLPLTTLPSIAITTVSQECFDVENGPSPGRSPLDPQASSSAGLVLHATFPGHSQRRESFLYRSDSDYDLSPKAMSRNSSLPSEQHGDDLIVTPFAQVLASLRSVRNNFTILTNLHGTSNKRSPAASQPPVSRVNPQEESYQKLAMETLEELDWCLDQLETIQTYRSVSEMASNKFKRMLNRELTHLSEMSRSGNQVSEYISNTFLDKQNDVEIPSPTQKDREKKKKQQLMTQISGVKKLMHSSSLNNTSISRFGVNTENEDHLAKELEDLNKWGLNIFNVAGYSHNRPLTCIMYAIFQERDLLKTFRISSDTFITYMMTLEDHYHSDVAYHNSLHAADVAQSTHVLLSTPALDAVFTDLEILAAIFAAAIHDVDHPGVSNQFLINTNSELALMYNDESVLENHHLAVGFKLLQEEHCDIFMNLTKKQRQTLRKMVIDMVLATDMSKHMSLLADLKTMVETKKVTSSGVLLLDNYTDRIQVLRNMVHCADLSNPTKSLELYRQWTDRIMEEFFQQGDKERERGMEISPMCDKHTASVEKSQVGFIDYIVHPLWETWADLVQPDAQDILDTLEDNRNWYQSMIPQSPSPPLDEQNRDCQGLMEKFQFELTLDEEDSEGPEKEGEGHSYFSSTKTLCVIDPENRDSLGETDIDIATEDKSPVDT
# Method in brief: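 HEK293 ACTOne cells with CNG channel (1000/well), endogenous PDE4; membrane potential dye, compounds up to 22.9 uM final. Fluorescence Ex 535/Em 590; RO 20-1724 (100 uM final) as reference.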
# [2] = molecular target: Guanine nucleotide-binding protein G(i) subunit alpha-1 (Homo sapiens) (UniProt P63096); experiment: qHTS Assay for Inhibitors of RGS12 GoLoco Motif Activity (Green Fluorophore) (AID 879);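 note: negative values mean loss of peptide binding seen as reduced polarization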
# Chain of Guanine nucleotide-binding protein G(i) subunit alpha-1 (Homo sapiens) (P63096 whole entry, looked up): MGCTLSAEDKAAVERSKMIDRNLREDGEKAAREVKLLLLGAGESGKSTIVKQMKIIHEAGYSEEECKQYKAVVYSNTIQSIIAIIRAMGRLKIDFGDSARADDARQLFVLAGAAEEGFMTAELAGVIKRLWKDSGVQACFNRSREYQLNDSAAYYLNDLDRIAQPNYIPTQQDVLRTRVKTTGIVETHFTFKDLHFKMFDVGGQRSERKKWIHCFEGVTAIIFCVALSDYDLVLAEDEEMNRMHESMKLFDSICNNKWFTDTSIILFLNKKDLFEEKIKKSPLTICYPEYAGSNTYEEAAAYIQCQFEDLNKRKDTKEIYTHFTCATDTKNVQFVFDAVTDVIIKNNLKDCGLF
# Method in brief: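 Fluorescence polarization assay: 50 nM Gαi1 with 10 nM FITC-labeled RGS12 GoLoco peptide in 10 mM Tris pH 7.5, 150 mM NaCl, 0.1 mM GDP, 0.05% NP40, 10 min at room temperature with compound.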
# [3] = Cell Viability - Mesenchymal (AID 546); settings: mesenchymal cells viability, qHTS; activity change, negative = cytotoxicity: at 91.7 µM (top of the series);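 note: cells exposed to compound for 40 hours before reading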; note: potency is the fitted concentration of half-maximal effect
# Method in brief: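 Human kidney mesenchymal cells from normal renal glomeruli, 1000 cells/well, rested 5 hr at 37 °C, then treated 40 hr at 37 °C in complete medium. Cellular ATP read by CellTiter-Glo luminescence; AC50 from Hill-equation fits.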
# [4] = Cellular Toxicity (caspase-3) HepG2 (AID 654);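 note: cells exposed to compound for 16 hours before reading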
# Method in brief: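 HepG2 cells (1500/well) were treated 16 h at 37 °C in complete medium, then caspase 3/7 activity was read by Caspase-Glo luminescence. Data were normalized to DMSO and 100 uM tamoxifen; AC50 came from Hill-equation fits of qHTS concentration-response.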
# [5] = Cellular Toxicity (caspase-3) Jurkat (AID 655);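 note: cells exposed to compound for 16 h at 37 °C before reading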; note: potency is the fitted concentration of half-maximal effect
# Method in brief: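 Jurkat cells (5000/well) in complete medium exposed 16 h at 37 C; caspase-3/7 activity read by Caspase-Glo luminescence after 20 min at room temperature. Normalized to DMSO and 100 uM tamoxifen; AC50 from Hill fits.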
# [6] = Cellular Toxicity (caspase-3) HUV-EC-C (AID 656)
# Method in brief: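 HUV-EC-C cells (1000/well) in complete medium, compound-treated 16 h at 37 °C; caspase-3/7 activity read by Caspase-Glo 3/7 luminescence. Normalized to DMSO (basal) and 100 uM tamoxifen (100%); AC50 from Hill-equation concentration-response fits.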
# [7] = Cellular Toxicity (caspase-3) SHSY5Y (AID 657)
# Method in brief: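 SH-SY5Y human neuroblastoma cells, 1500/well, exposed to compound for 16 hours at 37 °C in complete medium. Caspase-3/7 activity read by Caspase-Glo luminescence after 1 hr at room temperature, normalized to DMSO and 10 uM staurosporine; AC50 from Hill fit.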
# [8] = Cellular Toxicity (caspase-3) BJ (AID 658)
# Method in brief: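 BJ human foreskin fibroblasts, 1000 cells/well, treated 16 hours at 37 °C in complete medium; caspase 3/7 activity by Caspase-Glo luminescence after 1 hr at room temperature. Normalized to DMSO and 10 uM staurosporine; AC50 from Hill fits.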
# [9] = Cellular Toxicity (caspase-3) MRC-5 (AID 659); settings: Potency: caspase-3 activation; note: potency is the fitted concentration of half-maximal effect
# Method in brief: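 MRC-5 human normal lung fibroblasts, 1500 cells/well, treated 16 h at 37 °C in complete medium. Caspase 3/7 measured by Caspase-Glo luminescence after 1 h at room temperature. Normalized to DMSO and 10 uM staurosporine; AC50 from Hill fit.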
# [10] = Cellular Toxicity (caspase-3) Mesangial (AID 660)
# Method in brief: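 Human renal glomerular mesangial cells, 1000/well, 5 h at 37 C before 16 h compound treatment. Caspase-Glo 3/7 luminescence after 20 min; normalized to DMSO and 100 uM tamoxifen, AC50 from Hill fit.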
# [11] = Cellular Toxicity (caspase-3) SK-N-SH (AID 661); settings: SK-N-SH caspase-3 activation, qHTS; caspase-3 activation: at 91.7 µM (top of the series), DMSO as zero, staurosporine as full; note: potency is the fitted concentration of half-maximal effect
# Method in brief: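 Human SK-N-SH neuroblastoma cells, 1500/well, were exposed to compounds for 16 hours at 37 °C. Caspase-Glo 3/7 luminescence was normalized to DMSO (basal) and 10 uM staurosporine (100%), and AC50 came from a Hill fit.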
# [12] = Cellular Toxicity (caspase-3) H-4-II-E (AID 663);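 note: cells exposed to compound for 16 hr before readout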
# Method in brief: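 Rat hepatoma H-4-II-E cells (1500/well) plated 5 hr, then exposed to compound titrations for 16 hr at 37 °C. Caspase-Glo 3/7 luminescence read after 20 min at RT; data normalized to DMSO and 100 uM tamoxifen, AC50 from Hill fits.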
# [13] = Cellular Toxicity (caspase-3) Hek293 (AID 664);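 note: cells exposed to compound for 16 h at 37 °C before readout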
# Method in brief: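 HEK293 cells in complete medium treated 16 h at 37 °C, then Caspase-Glo 3/7 luminescence read after 20 min at room temperature. Normalized to DMSO and 100 uM tamoxifen; AC50 from Hill fit of concentration-response.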
# [14] = Cellular Toxicity (caspase-3) N2a (AID 665);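 note: compound exposure lasted 16 h at 37 °C before readout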
# Method in brief: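 Mouse N2a neuroblastoma cells, 1500 per well, treated 16 h at 37 °C in complete medium; caspase-3/7 activity by Caspase-Glo luminescence after 1 h. Normalized to DMSO and 10 uM staurosporine; AC50 from Hill fits.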
# [15] = Cellular Toxicity (caspase-3) NIH 3T3 (AID 666);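 note: caspase signal read after 16 h compound exposure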
# Method in brief: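 Mouse NIH 3T3 fibroblasts (1000/well) treated 16 h at 37 C; caspase-3/7 activity measured by Caspase-Glo 3/7 luminescence after 20 min. Normalized to DMSO and 100 uM tamoxifen; AC50 from Hill fits.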
# [16] = Cellular Toxicity (caspase-3) Renal Proximal Tubule (AID 667);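 note: cells exposed to compound for 16 hours at 37 °C before detection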
# Method in brief: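 Freshly isolated primary rat kidney proximal tubule cells, 1000/well, treated 16 hr at 37 °C, then Caspase-Glo 3/7 luminescence after 1 hr. Normalized to DMSO and 10 uM staurosporine; AC50 from Hill fit.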
# [17] = molecular target: Cytochrome P450 3A4 (Homo sapiens) (UniProt P08684); experiment: qHTS Assay for Inhibitors and Substrates of Cytochrome P450 3A4 (AID 884); note: nearly all actives have a fitted effect of over 50% in size
# Chain of Cytochrome P450 3A4 (Homo sapiens) (P08684 whole entry, looked up): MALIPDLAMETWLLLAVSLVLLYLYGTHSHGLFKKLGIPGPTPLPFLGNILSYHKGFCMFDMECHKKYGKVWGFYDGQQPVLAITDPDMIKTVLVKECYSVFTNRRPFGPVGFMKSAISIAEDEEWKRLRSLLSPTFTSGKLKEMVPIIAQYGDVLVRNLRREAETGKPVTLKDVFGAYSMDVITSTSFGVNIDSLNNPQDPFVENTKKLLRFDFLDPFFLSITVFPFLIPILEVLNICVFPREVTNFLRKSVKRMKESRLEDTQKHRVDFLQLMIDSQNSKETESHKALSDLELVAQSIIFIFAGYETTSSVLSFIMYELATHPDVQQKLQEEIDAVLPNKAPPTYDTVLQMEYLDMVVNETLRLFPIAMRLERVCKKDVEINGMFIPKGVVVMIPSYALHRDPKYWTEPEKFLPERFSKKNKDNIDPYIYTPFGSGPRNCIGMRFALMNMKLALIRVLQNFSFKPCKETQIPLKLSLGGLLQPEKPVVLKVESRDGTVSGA
# Method in brief: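 20 nM human CYP3A4 with 25 uM Luciferin-PPXE (at KM) in 200 mM KPO4, preincubated 10 min with compound; NADPH regeneration started a 60 min RT reaction. Luciferin detected by luminescence, normalized to 57 uM ketoconazole as full inhibition.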
# [18] = molecular target: Cytochrome P450 2D6 (Homo sapiens) (UniProt P10635); experiment: qHTS Assay for Inhibitors and Substrates of Cytochrome P450 2D6 (AID 891); note: nearly all actives have a fitted effect of over 60% in size; note: potency is the fitted concentration of half-maximal effect
# Chain of Cytochrome P450 2D6 (Homo sapiens) (P10635 whole entry, looked up): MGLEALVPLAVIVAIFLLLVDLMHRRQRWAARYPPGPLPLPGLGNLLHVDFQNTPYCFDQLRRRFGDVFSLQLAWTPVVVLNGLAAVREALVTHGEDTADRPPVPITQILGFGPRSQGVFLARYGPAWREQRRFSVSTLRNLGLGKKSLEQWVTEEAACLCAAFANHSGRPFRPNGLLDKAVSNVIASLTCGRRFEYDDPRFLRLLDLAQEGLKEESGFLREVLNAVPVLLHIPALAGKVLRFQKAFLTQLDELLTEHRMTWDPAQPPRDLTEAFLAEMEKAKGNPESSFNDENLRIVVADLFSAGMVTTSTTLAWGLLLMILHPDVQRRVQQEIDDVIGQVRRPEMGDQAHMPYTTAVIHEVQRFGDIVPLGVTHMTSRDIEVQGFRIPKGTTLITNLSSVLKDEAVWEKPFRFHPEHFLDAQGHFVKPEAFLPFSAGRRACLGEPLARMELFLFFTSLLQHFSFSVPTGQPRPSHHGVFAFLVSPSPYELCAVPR
# Method in brief: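 Human CYP2D6 (5 nM) with 30 uM Luciferin-ME EGE (at Km) in 100 mM KPO4, compound preincubated 10 min, then NADPH regeneration system for 60 min at room temperature. Luciferin read by luminescence; normalized to 1.43 uM quinidine.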
# [19] = qHTS Assay for Identification of Small Molecule Antagonists for NFkB Signaling Pathway (AID 895; active = well fitted inhibition curve with a large enough effect in the signal ratio, with a control signal flat, not every such curve was filed as active; the % refers to the signal ratio)
# Method in brief: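 ME-180 NFkB-bla cells (beta-lactamase under NFkB response element), plated overnight, treated with compound then 10 pM TNF alpha (about EC50) for 5 hrs at 37 C. LiveBLAzer FRET read at 460/530 nm emission, 405 nm excitation.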
# [20] = molecular target: Cytochrome P450 3A4 (Homo sapiens) (UniProt P08684); experiment: qHTS Assay for Activators of Cytochrome P450 3A4 (AID 885); note: nearly all actives have a fitted effect of over 65% in size
# Method in brief: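 Human CYP3A4 (20 nM) with Luciferin-PPXE at 25 uM (its KM) in 200 mM KPO4; 10 min compound preincubation, then NADPH regeneration and 60 min reaction at RT. Luciferin read by luminescence; normalized to 57 uM ketoconazole full inhibition.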
structure (smiles),measurement,setting,value
CNCCCN1c2ccccc2CCc2ccccc21,Potency,[1],inactive
same,Potency,[2],inactive
NCCCNCCSP(=O)(O)O,Potency,[1],inactive
same,Potency,[2],inactive
O=C(O)CP(=O)(O)O,Potency,[1],inactive
same,Potency,[2],inactive
CCNC(=O)N1CCN(CCCC(c2ccc(F)cc2)c2ccc(F)cc2)CC1,Potency,[1],inactive
same,Potency,[2],inactive
O=C(CCCN1CCC(O)(c2cccc(C(F)(F)F)c2)CC1)c1ccc(F)cc1,Potency,[1],inactive
same,Potency,[2],inactive
CN(C)CCCN1c2ccccc2Sc2ccccc21,Potency,[1],inactive
same,Potency,[2],inactive
C[N+](C)(C)CCCCCCCCCC[N+](C)(C)C,Potency,[1],inactive
same,Potency,[2],inactive
NC(=O)N1c2ccccc2C=Cc2ccccc21,Potency,[3],inactive
same,Potency,[1],inactive
same,outcome,[4],inactive
same,Potency,[5],inactive
same,outcome,[6],inactive
same,outcome,[7],inactive
same,outcome,[8],inactive
same,Potency,[9],inactive
same,outcome,[10],inactive
same,caspase-3 activation,[11],0.961% (inactive)
same,outcome,[12],inactive
same,outcome,[13],inactive
same,outcome,[14],inactive
same,outcome,[15],inactive
same,outcome,[16],inactive
same,Potency,[2],inactive
same,outcome,[17],inactive
same,Potency,[18],inactive
same,Potency,[19],inactive
CN=C(NC#N)NCCSCc1nc[nH]c1C,Potency,[3],inactive
same,Potency,[1],inactive
same,outcome,[4],inactive
same,Potency,[5],inactive
same,outcome,[6],inactive
same,outcome,[7],inactive
same,outcome,[8],inactive
same,Potency,[9],inactive
same,outcome,[10],inactive
same,caspase-3 activation,[11],-1.11% (inactive)
same,outcome,[12],inactive
same,outcome,[13],inactive
same,outcome,[14],inactive
same,outcome,[15],inactive
same,outcome,[16],inactive
same,Potency,[2],inactive
same,Potency,[18],inactive
C[N+](C)(C)CCOC(=O)CCC(=O)OCC[N+](C)(C)C,Potency,[1],inactive
same,Potency,[2],inactive
COc1cc(C(=O)OCCCN2CCCN(CCCOC(=O)c3cc(OC)c(OC)c(OC)c3)CC2)cc(OC)c1OC,Potency,[1],inactive
same,Potency,[2],inactive
O=C(O)CN(CCN(CC(=O)O)CC(=O)O)CCN(CC(=O)O)CC(=O)O,Potency,[1],inactive
same,Potency,[2],inactive
COc1ccc(CN(CCN(C)C)c2ccccn2)cc1,Potency,[3],inactive
same,Potency,[1],inactive
same,outcome,[4],inactive
same,Potency,[5],inactive
same,outcome,[6],inactive
same,outcome,[7],inactive
same,outcome,[8],inactive
same,Potency,[9],inactive
same,outcome,[10],inactive
same,caspase-3 activation,[11],-0.853% (inactive)
same,outcome,[12],inactive
same,outcome,[13],inactive
same,outcome,[14],inactive
same,outcome,[15],inactive
same,outcome,[16],inactive
same,Potency,[2],inactive
same,Potency,[20],inactive
same,Potency,[18],501 nM (active) and 126 nM (active)
Nc1ncn([C@@H]2O[C@H](CO)[C@@H](O)[C@H]2O)c(=O)n1,Potency,[3],31.6 µM (active)
same,outcome,[4],inactive
same,Potency,[5],2 µM (active)
same,outcome,[6],inactive
same,outcome,[7],inactive
same,outcome,[8],inactive
same,Potency,[9],inactive
same,outcome,[10],inactive
same,Potency,[11],31.6 µM (active)
same,outcome,[12],inactive
same,outcome,[13],inactive
same,outcome,[14],inactive
same,outcome,[15],inactive
same,outcome,[16],inactive
same,Potency,[2],inactive
NC(=Nc1ccccc1)Nc1ccccc1,Potency,[3],inactive
same,outcome,[4],inactive
same,Potency,[5],inactive
same,outcome,[6],inactive
same,outcome,[7],inactive
same,outcome,[8],inactive
same,Potency,[9],inactive
same,outcome,[10],inactive
same,caspase-3 activation,[11],0.122% (inactive)
same,outcome,[12],inactive
same,outcome,[13],inactive
same,outcome,[14],inactive
same,outcome,[15],inactive
same,outcome,[16],inactive
same,outcome,[17],inactive
COC(=O)[C@H]1[C@H]2C[C@@H]3c4[nH]c5cc(OC)ccc5c4CCN3C[C@H]2C[C@@H](OC(=O)c2cc(OC)c(OC)c(OC)c2)[C@@H]1OC,"activity change, negative = cytotoxicity",[3],-90.3% (active)
same,outcome,[6],inactive
same,outcome,[7],inactive
same,Potency,[9],31.6 µM (active)
same,outcome,[10],inactive
same,caspase-3 activation,[11],87.8% (active)
same,outcome,[13],inactive
same,outcome,[14],inactive
same,outcome,[15],inactive
same,outcome,[16],inactive
same,Potency,[2],inactive
same,Potency,[20],inactive
COc1ccc([C@@H]2Sc3ccccc3N(CCN(C)C)C(=O)[C@@H]2OC(C)=O)cc1,Potency,[1],inactive
CN/C(=C\[N+](=O)[O-])NCCSCc1ccc(CN(C)C)o1,Potency,[1],inactive
same,Potency,[2],inactive
O=C1CC2(CCCC2)CC(=O)N1CCCCN1CCN(c2ncccn2)CC1,Potency,[1],inactive
same,Potency,[2],inactive
CCN1CCC[C@H]1CNC(=O)c1c(O)c(Cl)cc(Cl)c1OC,Potency,[1],inactive
CCCCNC(=O)NS(=O)(=O)c1ccc(C)cc1,Potency,[3],inactive
same,Potency,[1],inactive
same,outcome,[4],inactive
same,Potency,[5],inactive
same,outcome,[6],inactive
same,outcome,[7],inactive
same,outcome,[8],inactive
same,Potency,[9],inactive
same,outcome,[10],inactive
same,caspase-3 activation,[11],-0.361% (inactive)
same,outcome,[12],inactive
same,outcome,[13],inactive
same,outcome,[14],inactive
same,outcome,[15],inactive
same,outcome,[16],inactive
same,Potency,[2],inactive
same,Potency,[18],inactive
Cc1nc2ccccn2c(=O)c1CCN1CCC(C(=O)c2ccc(F)cc2)CC1,Potency,[1],inactive
same,Potency,[2],inactive
same,Potency,[20],inactive
same,Potency,[19],inactive
O=C(O)CCCCCCCC(=O)O,Potency,[1],inactive
same,Potency,[2],inactive
same,outcome,[17],inactive
CC1=NS(=O)(=O)c2cc(Cl)ccc2N1,Potency,[1],inactive
same,Potency,[2],inactive
same,Potency,[20],inactive
same,Potency,[18],inactive and 7.94 µM (active)
